Only some compounds are listed: those with a hit (about 3.3% of all), similar ones and a draw of the others.
Statin myotox sup: suppressors of statin myotoxicity in C2C12 myotubes, primary screen, cell-based, single point, plate reader; C2C12 myotubes + simvastatin, ATP luminescence, 48 h; scaled: DMSO 0, geranylgeraniol control 100; rescue of ATP level, % at 7.49 µM; 330,000 compounds, 0.78% hits; AID 602340, 2012;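 active means mean ATP rescue above about 67%, or every replicate alone reaching that limit, limit read from the data, passing the limit was not always enough; inconclusive means no clear call, values can overlap the other calls; inactive means mean under the limit and some replicate under it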;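 further: myotubes were challenged with 10 µM simvastatin during compound exposure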
MITF TRPM1 HTS: activators of MITF-driven TRPM1 promoter reporter, primary screen, cell-based, SK-MEL-5, luciferase, single point | SK-MEL-5 TRPM1-promoter luciferase, 24 h; % of positive control, neutral wells = 0 | activation, % at 12.5 µM | 300,000 compounds, 0.75% hits;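 active means mean activation of at least 80% with every replicate also reaching 80%; inconclusive means mean reaches 80% but some replicate falls short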;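 further: 0% = neutral control wells and 100% = parthenolide positive control wells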
esBAF inh: Bmi1 luciferase reporter increase in mESCs, primary screen, esBAF inhibitor project, mouse ES cells, Bmi1 luciferase knock-in, single point | 350,000 compounds, 2% hits | 24 h; 100% = twice the neutral-well signal | reporter increase, % at 12.5 µM; in the data active means activation above about 40%; inconclusive means no clear call, values can overlap the other calls;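 further: 0% = median of the plate's neutral control wells and 100% = double that signal; a rise in the Bmi1 reporter signal indicates esBAF inhibition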
Wnt bcat act: Wnt/beta-catenin pathway activators, primary screen, cell-based, plate reader, single point; Wnt/beta-catenin reporter cell assay, activator; activation, % at 9.35 µM; 300,000 compounds, 1.2% hits; AID 743398, 2014; in the data active means activation above about 30%, passing the limit was not always enough; inconclusive means no clear call, values can overlap the other calls;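 further: 0% = neutral control wells and 100% = positive control wells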
GAA850 FXN act: FXN promoter activators, primary screen, cell-based, luciferase luminescence, HEK293 lucGAA850; activation, % at 6 µM; AID 540364, 2011; HEK293 lucGAA850 FXN promoter luciferase reporter, 24 h; percent of 10 µM SAHA response; 360,000 compounds, 0.56% hits;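 active means activation above the average of all compounds screened plus 3 SD, cutoff fixed separately per campaign, cut at about 7.5% in these data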;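 further: 0% = DMSO wells and 100% = 10 µM SAHA wells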
Numbers without * were called inactive; ? = inconclusive; nt = not tested or not shown; ! = a repeat was not active.

SMILES	Statin myotox sup	MITF TRPM1 HTS	esBAF inh	Wnt bcat act	GAA850 FXN act
CN(C)/C=N/NC(=O)c1ccccc1	-2.9	0.4	-6.9	-1.2	7.0
COCCNc1nc2cc(-c3ccc(C)cc3)sc2c(=O)n1C	-8.1	nt	54.8*	-1.4	5.4
COc1cc(OC)c(C2=Nc3ccc(Br)cc3C(c3ccccc3)N2CC(=O)NN)cc1OC (stereo not given)	nt	2.7	nt	36.6*	0.2
O=C(Nc1ccccc1)OCCCc1ccccc1	4.4	56.5	57.1*	?	5.1
Cc1ccccc1-c1cnn(-c2cccc([N+](=O)[O-])c2)c1N	-3.2	39.1	34.4	2.4	-0.2
C[C@@H]1CN([C@H](C)CO)C(=O)Cc2cc(NC(=O)CCC(F)(F)F)ccc2O[C@@H]1CN(C)Cc1ccc(C(=O)Nc2ccccc2N)cc1	24.1	nt	1.9	nt	nt
O=C(Nc1ccccc1Cl)c1ccc2nccnc2c1	-3.5	103.4*	15.7	14.4	2.4
CCOC(=O)n1c(=O)n(Cc2c(Cl)cccc2Cl)c2ccccc21	175.1*	-1.5	-4.6	-1.2	-0.9
O=C(COc1cccc(Cl)c1Cl)Nc1ccc2c(c1)CCC2	nt	24.8	nt	8.1	-0.2
O=C(CCl)c1ccc2[nH]c(=O)oc2c1	14.6	-20.9	-1.1	35.9*	5.8
COc1ccccc1C1CC(c2cccs2)=Nc2ccccc2S1 (stereo not given)	20.4	2.9	53.1*	40.8*	6.9
COc1ccc(S(=O)(=O)Nc2ccc3c(c2)C(=O)N([C@@H](C)CO)C[C@@H](C)[C@@H](CN(C)S(=O)(=O)c2ccc(F)cc2)OCCCC[C@H](C)O3)cc1	150.5*	nt	-0.2	nt	nt
CC(C)(C)C(=O)Cn1c(=O)n(CC2CCCO2)c(=O)c2ccccc21 (stereo not given)	nt	-2.9	nt	nt	-1.9
CCC1(C)Cc2nc3sc(C(=O)O)c(N)c3cc2CO1 (stereo not given)	-20.8	23.6	18.3	nt	2.7
Cc1ccc(C2NC(=S)N3C(c4ccc(C)cc4)NC(=S)N23)cc1 (stereo not given)	-15.4	nt	61.1*	6.0	2.2
CC(=O)COc1ccc2c(C)c(C)c(=O)oc2c1	-5.8	nt	11.3	3.9	3.3
CCCCC1(COC(=O)CCC(=O)O)C(=O)N(c2ccccc2)N(c2ccccc2)C1=O	4.1	25.8	2.7	-1.6	-0.4
COCc1ccc(-c2c(-c3ccc(OC)cc3)oc(=O)c3cc(OC)c(OC)cc23)cc1	-41.2	110.9*	?	27.7	3.2
Cc1ccc(-n2nc3ccc(NC(=O)c4ccco4)cc3n2)cc1	nt	37.1	nt	nt	1.6
CNc1nc2c(-c3ccc(Cl)cc3)nnn2c2ccccc12	-22.1	-14.4	6.9	-6.1	-0.4
COc1ccc(C(=O)N/N=C/c2ccccn2)cc1OC	0.4	1.8	11.2	2.3	0.7
COc1ccc(-c2nnn(-c3cc(Cl)cc(Cl)c3)c2N)cc1	nt	17.2	nt	0.3	-1.0
COc1cc(S(=O)(=O)N2CCCCCC2)ccc1Cl	99.6*	6.8	-2.9	1.0	-0.2
CC(C)NC(=O)Nc1ccc2c(c1)C(=O)N([C@@H](C)CO)C[C@H](C)[C@@H](CN(C)S(=O)(=O)c1cn(C)cn1)OCCCC[C@@H](C)O2	nt	nt	-4.3	nt	nt
O=C(OCC(=O)c1c[nH]c2ccccc12)C1=COCCO1	-3.2	33.3	64.2*	43.2*	0.9
SMILES	Statin myotox sup	MITF TRPM1 HTS	esBAF inh	Wnt bcat act	GAA850 FXN act
COc1ccc(N2C(=O)c3ccccc3NC23CCC(C)CC3)cc1 (stereo not given)	nt	64.7	nt	nt	0.7
O=C(c1cccs1)N1CCN(c2nc3c(F)cc(F)cc3s2)CC1	-11.0	48.2	43.1*	1.1	2.4
C[C@H](CO)N1C[C@H](C)[C@H](CN(C)C(=O)Nc2ccc3c(c2)OCO3)Oc2ccc(NC(=O)Cn3cnnn3)cc2CC1=O	37.7	nt	2.2	nt	nt
CC(C)C[C@@]12C(=O)N(c3cccc(Cl)c3)C(=O)N1[C@H](c1ccc(Cl)cc1)[C@@H]1C(=O)N(C3CCCCC3)C(=O)[C@@H]12	0.9	5.0	-4.3	-2.2	4.8
COc1ccc(CN(C)C[C@H]2Oc3ccc(NC(=O)Cc4ccccc4)cc3C(=O)N([C@H](C)CO)C[C@H]2C)cc1	10.2	nt	-3.9	nt	nt
COc1ccc(Cc2c(-c3cccc(Cl)c3)nc3ccc(C)cn23)c(C)c1	-15.1	nt	56.3*	17.7	nt
O=C(N[C@H]1CC[C@@H](CC(=O)N2CCOCC2)O[C@@H]1CO)c1ccccn1	0.1	nt	-3.1	nt	nt
CC(=O)c1c(C)[nH]c(C(=O)COC(=O)Cc2ccccc2F)c1C	-8.1	nt	56.0*	26.4	0.5
C[C@H]1CN([C@@H](C)CO)C(=O)Cc2cc(NC(=O)C3CCCCC3)ccc2O[C@H]1CN(C)S(=O)(=O)c1ccccc1	-10.6	nt	-1.3	nt	nt
Cc1cccc(OCC(=O)Nc2cc(C)on2)c1	122.0*	31.9	-3.6	nt	-1.7
CC(=O)NC(c1cc(Cl)c2cccnc2c1O)C(C)C (stereo not given)	80.7*	-27.2	-12.7	6.6	-3.3
CCCN1C[C@H](C)[C@H](OC)CN(C)C(=O)c2ccc(NC(=O)c3cccc(OC)c3)cc2OC[C@@H]1C	-7.7	nt	3.5	nt	nt
Cc1ccc(C(=O)NC2CCC(C)CC2)s1 (stereo not given)	nt	49.8	nt	62.2*	2.5
COc1ccc(NC(=O)c2cc(C3CC3)on2)c(OC)c1	23.5	nt	53.3*	-3.1	2.0
CC(C)OC(=O)/C(=C\c1ccc2c(c1)c1ccccc1n2C)NC(=O)c1ccccc1	-17.0	47.9	75.7*	nt	3.4
Nc1[nH]c(N=NC(=O)c2ccccc2O)c2ccccc12	nt	17.4	nt	70.8*	2.1
CC(C)NC(=O)N(C)C[C@H]1Oc2ncc(C#Cc3ccncc3)cc2C(=O)N([C@@H](C)CO)C[C@@H]1C	18.7	nt	-1.8	nt	nt
COc1ccccc1CNC(=O)Cn1cccc1C(=O)c1ccccc1C	10.4	26.4	43.2*	4.5	0.8
COc1cc(S(=O)(=O)N2CCN(c3ccccc3F)CC2)ccc1Cl	77.7*	2.1	15.1	-3.0	-0.7
C[C@@H]1CN([C@H](C)CO)S(=O)(=O)c2ccc(C#CCN(C)C)cc2O[C@H]1CN(C)Cc1ccc(F)cc1	-77.1	nt	-3.8	nt	nt
COc1ccc(-n2c(SCC(=O)Nc3ccc4c(c3)OCO4)nc3ccccc3c2=O)cc1	118.4*	-9.0	-1.9	nt	-1.7
CCOC(=O)Cc1ccc2sc(-c3ccccc3)nc2c1	-2.9	20.4	69.3*	nt	6.0
COc1ccc(N/C=C\C(=O)c2ccc3ccccc3c2)cc1	-5.6	nt	42.6*	9.9	0.9
COc1ccc(C(=O)OCC(=O)c2c[nH]c3ccccc23)cc1OC	18.6	13.6	51.7*	11.4	5.4
C[C@@H]1CN([C@@H](C)CO)C(=O)Cc2cc(NS(=O)(=O)c3ccc(Cl)cc3)ccc2O[C@@H]1CN(C)Cc1ccc(C(=O)O)cc1	22.6	nt	2.7	nt	nt
COc1ccc(Br)c(C(=O)Nc2nc3ccccc3[nH]2)c1	11.6	92.1*	48.9*	6.3	5.3
CC=Cc1ccc2n(c1=O)C[C@H]1[C@H](CO)[C@@H](C(=O)N(C)C)N(CC3CCOCC3)[C@@H]21 (mixture of isomers)	1.1	nt	-2.2	nt	nt
O=C(Nc1nnc(-c2ccccc2F)s1)c1cccnc1	5.9	48.0	59.7*	-4.4	2.1

High-throughput results (PubChem BioAssay)
